Results as given in ChEMBL document CHEMBL3988442, “University of Dundee, Small-Polar-MMV Screening Library” (2021).
For some assays here: Results with a measured potency or affinity are listed apart.

Columns and labels:
Parameters in all cases: scale not given: direction of the effect not stated beside the values
[1] = biological target: Protein translocase subunit SecA (Escherichia coli (strain K12)) (UniProt P10408); assay: Assay to Identify E. coli SecA ATPase Inhibitors; assay type: functional; conditions: 30 µM
[2] = biological target: T1, Ubiquitin-activating enzyme e1, putative (Leishmania donovani (strain BPK282A1)) (UniProt E9BSI1); assay: Leishmania donovani Ubiquitin Activating Enzyme (LdE1); assay type: functional; conditions: 30 µM
T1 sequence (whole entry): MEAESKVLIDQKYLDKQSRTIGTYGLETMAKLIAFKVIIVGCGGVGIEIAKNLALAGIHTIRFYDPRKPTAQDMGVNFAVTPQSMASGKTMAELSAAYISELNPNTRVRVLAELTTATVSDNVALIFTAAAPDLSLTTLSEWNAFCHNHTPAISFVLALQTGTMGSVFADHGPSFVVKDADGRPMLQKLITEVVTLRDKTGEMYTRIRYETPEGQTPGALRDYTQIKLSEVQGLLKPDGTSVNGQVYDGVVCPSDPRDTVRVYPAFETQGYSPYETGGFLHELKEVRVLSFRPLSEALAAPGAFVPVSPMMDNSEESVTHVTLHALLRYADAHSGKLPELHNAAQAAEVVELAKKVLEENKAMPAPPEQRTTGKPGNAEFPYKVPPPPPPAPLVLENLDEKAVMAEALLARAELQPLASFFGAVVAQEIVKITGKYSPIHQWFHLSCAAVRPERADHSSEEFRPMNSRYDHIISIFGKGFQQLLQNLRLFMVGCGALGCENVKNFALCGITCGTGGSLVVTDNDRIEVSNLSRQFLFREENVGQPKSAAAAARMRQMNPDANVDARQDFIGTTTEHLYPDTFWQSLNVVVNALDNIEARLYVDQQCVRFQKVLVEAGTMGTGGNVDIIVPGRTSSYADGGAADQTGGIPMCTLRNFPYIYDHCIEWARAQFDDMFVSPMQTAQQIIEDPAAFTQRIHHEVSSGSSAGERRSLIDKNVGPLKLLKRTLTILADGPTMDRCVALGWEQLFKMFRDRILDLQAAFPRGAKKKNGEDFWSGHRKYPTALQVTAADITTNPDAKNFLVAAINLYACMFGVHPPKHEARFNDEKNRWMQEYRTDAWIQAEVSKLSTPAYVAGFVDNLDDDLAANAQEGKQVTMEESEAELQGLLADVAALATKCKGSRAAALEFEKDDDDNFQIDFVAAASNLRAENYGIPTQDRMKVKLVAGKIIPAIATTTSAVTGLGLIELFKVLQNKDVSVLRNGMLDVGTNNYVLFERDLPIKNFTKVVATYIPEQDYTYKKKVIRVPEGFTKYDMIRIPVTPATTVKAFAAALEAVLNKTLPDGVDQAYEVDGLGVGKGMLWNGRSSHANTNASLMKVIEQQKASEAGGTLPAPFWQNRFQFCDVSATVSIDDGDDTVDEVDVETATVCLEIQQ

[3] = biological target: AMP-activated protein kinase, AMPK (Homo sapiens) (UniProt P54646+O43741+P54619+Q9UGJ0+Q9Y478+Q13131+Q9UGI9); assay: AMP-dependent Kinase enzyme assay. An in vitro enzyme assay that detects ADP turnover that is directly proportional to AMPK activity. This uses naive AMPK that is activated during the assay with MK-8722; assay type: functional; conditions: 30 µM
[4] = biological target: Sialic acid-binding Ig-like lectin 9 (Homo sapiens) (UniProt Q9Y336); assay: Hs-Siglec9 ALPHAscreen SOP 20170721; conditions: 10 µM
[5] = test system: Trypanosoma cruzi; assay: Trypanosoma cruzi phosphomannomutase and mannose-1-phosphate guanylyltransferase assay; assay type: functional; conditions: 10 µM
[6] = biological target: T2, Arginase-2, mitochondrial (Homo sapiens) (UniProt P78540); assay: in vitro enzyme assay to detect the production of urea directly proportional to the activity of Arginase II; assay type: functional; conditions: 33.3 µM; further: in the data most compounds retested in dose-response had high values
T2 sequence (whole entry): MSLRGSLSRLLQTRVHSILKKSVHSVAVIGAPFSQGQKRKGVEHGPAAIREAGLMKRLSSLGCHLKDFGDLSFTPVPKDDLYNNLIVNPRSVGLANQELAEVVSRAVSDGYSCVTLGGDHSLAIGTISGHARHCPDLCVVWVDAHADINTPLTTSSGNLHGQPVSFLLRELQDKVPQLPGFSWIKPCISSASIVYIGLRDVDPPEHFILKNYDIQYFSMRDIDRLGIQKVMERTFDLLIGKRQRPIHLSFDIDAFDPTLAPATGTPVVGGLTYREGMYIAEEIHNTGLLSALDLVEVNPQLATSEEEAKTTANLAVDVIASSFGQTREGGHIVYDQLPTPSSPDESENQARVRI

[7] = biological target: T3, Proteasome subunit beta (Trypanosoma cruzi) (UniProt O96673); assay: Trypanosoma cruzi proteasome chymotrypsin-like activity (TcProtChymo) assay.; further: in the data most compounds retested in dose-response had high values; assay type: functional; conditions: 9.37 µM
T3 sequence (whole entry): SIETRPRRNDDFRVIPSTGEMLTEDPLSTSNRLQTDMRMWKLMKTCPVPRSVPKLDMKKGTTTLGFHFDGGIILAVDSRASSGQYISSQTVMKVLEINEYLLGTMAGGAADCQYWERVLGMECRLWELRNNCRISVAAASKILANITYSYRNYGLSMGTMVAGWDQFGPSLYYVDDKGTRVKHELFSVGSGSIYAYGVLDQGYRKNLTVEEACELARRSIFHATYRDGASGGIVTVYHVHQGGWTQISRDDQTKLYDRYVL

[8] = species: Homo sapiens; assay: To identify inhibition of the IFN signalling (Jak-Stat) pathway via expression of an eGFP reporter gene under the control of an IFN-stimulated response element (ISRE) containing MxA promoter.; assay type: functional; conditions: 30 µM
[9] = biological target: T4, Tyrosyl-tRNA synthetase, putative (Trypanosoma cruzi (strain CL Brener)) (UniProt Q4DSP6); assay: Trypanosoma cruzi tyrosyl tRNA synthetase (TcYRS) _High Tyrosine SOP; assay type: functional; conditions: 30 µM; further: in the data most compounds retested in dose-response had high values
T4 sequence (whole entry): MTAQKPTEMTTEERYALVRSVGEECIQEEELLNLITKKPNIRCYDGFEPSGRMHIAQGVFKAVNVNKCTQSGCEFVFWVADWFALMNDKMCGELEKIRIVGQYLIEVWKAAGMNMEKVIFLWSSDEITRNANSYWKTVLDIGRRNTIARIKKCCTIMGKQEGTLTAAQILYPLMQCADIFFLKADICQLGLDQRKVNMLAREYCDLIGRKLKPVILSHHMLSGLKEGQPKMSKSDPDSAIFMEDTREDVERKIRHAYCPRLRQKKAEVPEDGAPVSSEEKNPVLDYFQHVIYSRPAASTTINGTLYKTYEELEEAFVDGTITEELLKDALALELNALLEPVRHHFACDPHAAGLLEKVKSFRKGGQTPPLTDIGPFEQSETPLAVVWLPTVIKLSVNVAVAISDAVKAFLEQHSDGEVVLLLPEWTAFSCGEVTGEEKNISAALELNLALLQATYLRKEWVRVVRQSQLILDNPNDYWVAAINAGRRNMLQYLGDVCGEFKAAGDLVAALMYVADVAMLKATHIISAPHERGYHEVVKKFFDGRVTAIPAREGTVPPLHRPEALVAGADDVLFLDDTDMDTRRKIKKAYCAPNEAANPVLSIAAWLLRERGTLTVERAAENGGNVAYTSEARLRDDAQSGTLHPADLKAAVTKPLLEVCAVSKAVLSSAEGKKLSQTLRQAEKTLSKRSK

[10] = biological target: T4, Tyrosyl-tRNA synthetase, putative (Trypanosoma cruzi (strain CL Brener)); assay: Trypanosoma cruzi tyrosyl tRNA synthetase (TcYRS) SOP; assay type: functional; conditions: 30 µM
[11] = biological target: Chromo domain-containing protein 1 (Saccharomyces cerevisiae (strain ATCC 204508 / S288c) (Baker's yeast)) (UniProt P32657); assay: ScCHD-1 Enzyme Inhibition Assay; assay type: functional; conditions: 30 µM; further: in the data most compounds retested in dose-response had high values
Sequence of Chromo domain-containing protein 1 (Saccharomyces cerevisiae (strain ATCC 204508 / S288c) (Baker's yeast)) (P32657 whole entry, the tested form may be a part): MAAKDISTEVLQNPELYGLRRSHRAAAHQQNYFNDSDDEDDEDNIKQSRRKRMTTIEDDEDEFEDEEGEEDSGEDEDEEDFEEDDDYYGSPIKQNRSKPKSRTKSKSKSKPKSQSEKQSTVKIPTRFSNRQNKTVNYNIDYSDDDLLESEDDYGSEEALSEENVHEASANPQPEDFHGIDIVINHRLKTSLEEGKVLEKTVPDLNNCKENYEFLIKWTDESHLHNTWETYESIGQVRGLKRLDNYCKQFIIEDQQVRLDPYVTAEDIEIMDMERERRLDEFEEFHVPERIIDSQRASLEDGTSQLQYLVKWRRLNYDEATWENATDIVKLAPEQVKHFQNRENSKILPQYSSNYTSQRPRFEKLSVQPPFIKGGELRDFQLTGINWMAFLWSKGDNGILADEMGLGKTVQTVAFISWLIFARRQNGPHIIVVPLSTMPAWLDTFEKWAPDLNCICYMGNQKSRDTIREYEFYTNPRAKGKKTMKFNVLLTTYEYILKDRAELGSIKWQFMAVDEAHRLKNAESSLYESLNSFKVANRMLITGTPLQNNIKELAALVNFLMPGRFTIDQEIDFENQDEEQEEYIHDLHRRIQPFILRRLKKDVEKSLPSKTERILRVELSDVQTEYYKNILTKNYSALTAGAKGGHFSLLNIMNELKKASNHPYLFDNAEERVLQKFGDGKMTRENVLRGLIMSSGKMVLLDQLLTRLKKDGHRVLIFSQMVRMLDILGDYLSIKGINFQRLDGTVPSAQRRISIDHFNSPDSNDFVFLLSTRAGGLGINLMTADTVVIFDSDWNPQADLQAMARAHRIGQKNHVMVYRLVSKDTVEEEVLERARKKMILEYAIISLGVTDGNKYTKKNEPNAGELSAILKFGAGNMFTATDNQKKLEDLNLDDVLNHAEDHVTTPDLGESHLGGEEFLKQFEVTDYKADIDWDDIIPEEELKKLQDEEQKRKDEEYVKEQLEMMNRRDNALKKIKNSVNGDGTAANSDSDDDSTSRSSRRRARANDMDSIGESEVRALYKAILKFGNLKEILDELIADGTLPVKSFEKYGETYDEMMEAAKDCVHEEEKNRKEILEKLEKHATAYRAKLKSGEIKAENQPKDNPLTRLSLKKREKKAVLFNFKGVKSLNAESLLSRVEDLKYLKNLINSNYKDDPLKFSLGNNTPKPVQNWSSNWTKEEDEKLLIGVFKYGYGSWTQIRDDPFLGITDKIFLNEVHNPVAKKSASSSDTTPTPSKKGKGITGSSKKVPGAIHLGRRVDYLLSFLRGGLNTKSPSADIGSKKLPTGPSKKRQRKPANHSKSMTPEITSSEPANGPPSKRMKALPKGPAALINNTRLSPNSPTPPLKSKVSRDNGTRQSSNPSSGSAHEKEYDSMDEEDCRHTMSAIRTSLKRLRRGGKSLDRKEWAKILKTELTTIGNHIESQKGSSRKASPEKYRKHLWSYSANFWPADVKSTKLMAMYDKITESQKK

Sequence of Protein translocase subunit SecA (Escherichia coli (strain K12)) (P10408 whole entry): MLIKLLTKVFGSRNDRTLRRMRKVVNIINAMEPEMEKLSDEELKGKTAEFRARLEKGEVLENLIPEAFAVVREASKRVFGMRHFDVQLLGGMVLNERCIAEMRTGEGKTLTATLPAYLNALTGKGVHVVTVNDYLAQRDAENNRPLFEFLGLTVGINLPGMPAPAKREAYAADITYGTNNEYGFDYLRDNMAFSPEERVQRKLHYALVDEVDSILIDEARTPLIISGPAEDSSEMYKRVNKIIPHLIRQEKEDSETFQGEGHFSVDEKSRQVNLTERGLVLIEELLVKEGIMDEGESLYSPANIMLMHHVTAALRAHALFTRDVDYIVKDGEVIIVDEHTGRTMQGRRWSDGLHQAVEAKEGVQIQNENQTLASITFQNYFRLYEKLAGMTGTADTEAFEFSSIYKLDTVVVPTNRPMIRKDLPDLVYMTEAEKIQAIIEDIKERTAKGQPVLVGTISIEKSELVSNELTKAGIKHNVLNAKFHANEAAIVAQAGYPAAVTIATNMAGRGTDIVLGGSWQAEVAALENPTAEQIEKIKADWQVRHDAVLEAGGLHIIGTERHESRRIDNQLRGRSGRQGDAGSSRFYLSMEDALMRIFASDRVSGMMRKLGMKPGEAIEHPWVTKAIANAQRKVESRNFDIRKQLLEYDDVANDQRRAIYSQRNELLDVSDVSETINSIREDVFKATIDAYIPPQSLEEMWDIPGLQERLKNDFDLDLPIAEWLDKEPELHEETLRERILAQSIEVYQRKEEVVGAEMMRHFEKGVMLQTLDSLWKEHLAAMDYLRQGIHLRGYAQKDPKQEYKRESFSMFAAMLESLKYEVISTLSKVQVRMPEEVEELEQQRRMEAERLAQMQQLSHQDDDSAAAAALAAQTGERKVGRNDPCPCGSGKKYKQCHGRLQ
Sequence of Sialic acid-binding Ig-like lectin 9 (Homo sapiens) (Q9Y336 whole entry): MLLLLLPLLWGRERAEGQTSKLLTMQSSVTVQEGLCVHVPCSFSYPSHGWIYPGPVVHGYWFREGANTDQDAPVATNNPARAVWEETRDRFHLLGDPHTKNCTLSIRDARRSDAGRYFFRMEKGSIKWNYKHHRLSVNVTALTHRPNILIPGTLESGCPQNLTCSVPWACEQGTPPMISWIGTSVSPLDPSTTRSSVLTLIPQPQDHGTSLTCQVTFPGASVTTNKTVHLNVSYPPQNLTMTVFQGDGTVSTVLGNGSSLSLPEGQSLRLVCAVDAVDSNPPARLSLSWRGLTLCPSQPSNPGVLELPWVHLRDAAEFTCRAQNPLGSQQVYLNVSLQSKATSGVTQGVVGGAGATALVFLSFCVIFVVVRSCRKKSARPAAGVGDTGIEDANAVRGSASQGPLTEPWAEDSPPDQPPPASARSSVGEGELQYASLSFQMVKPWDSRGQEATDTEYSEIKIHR

Structure (SMILES) | Percent Effect [1] | Percent Effect [2] | Percent Effect [3] | Percent Effect [4] | Percent Effect [5] | Percent Effect [6] | Percent Effect [7] | Percent Effect [8] | Percent Effect [9] | Percent Effect [10] | Percent Effect [11]
Cn1ccnc1CNC(=O)N1CCCC(Cc2nccn2C)C1 (stereo unspecified) | -8.83% | -2.7% | 9.59% | -1.15% | -3.71% | -0.833% | 2.28% | -4.83% | 10.9% | 1.22% | 1.72%
c1ccc(Cn2cc3c(n2)C(COCC2CC2)OCC3)nc1 (stereo unspecified) | 3.09% | 10.4% | -0.118% | -14.8% | -4.24% | 3.23% | 12.4% | 8.69% | 1.06% | 6.41% | -7.74%
COc1ccccc1CN1CC[C@H]2C[C@@H](C(=O)N3CCCC3)O[C@H]2C1 | 2.23% | 13% | 4.84% | -5.31% | -7.99% | 4.52% | 8.88% | 6% | 6.35% | 14.1% | -7.87%
Cc1ccccc1N1CCCN(C(=O)CCCS(N)(=O)=O)CC1 | -0.353% | 8.22% | 25.9% | 2.05% | -8.62% | 2.73% | 23.8% | 28.3% | 3.23% | 2.5% | -13.8%
Cc1nc(NCCc2ccc(Cl)cc2)cc(C(=O)N2CCCCC2)n1 | -1.97% | 7.79% | 7.85% | -0.26% | -8.16% | -16.6% | 22.6% | 10.8% | 0% | 1.24% | -2.69%
CCc1nc(CN2CCCC(NCc3cc(C)no3)C2)no1 (stereo unspecified) | -1.34% | -28.6% | 1.07% | -1.38% | 3.82% | -3.16% | 5.42% | 5.74% | 3.81% | 7.06% | -11.5%
Cc1ccc(-n2nnc(C(=O)NS(C)(=O)=O)c2C2CC2)cc1 | -1.84% | 0% | -7.9% | 0.772% | 7.52% | -1.66% | -0.179% | 12.9% | 2.97% | 13.4% | 3.65%
O=C(Nc1ccc(N2CCCC2)nc1)N1CCc2ccccc2C1 | -3.4% | 0% | -13.6% | 2.55% | -6.45% | 3.75% | 20.7% | 7.01% | 15.8% | 18.3% | 0.41%
Cc1noc(C(C)C)c1C(=O)N1CCCN(Cc2cscn2)CC1 | -4.04% | 18.2% | -1.96% | -7.63% | 2.25% | -0.632% | 15.6% | 0.184% | 7.62% | 21.2% | -23.9%
Cc1cnn(CC2CCCCN2Cc2nnc(C3CC3)n2C)c1 (stereo unspecified) | -1.18% | -1.27% | 5% | -0.259% | 5.85% | 0.215% | 8.75% | -10.1% | 3.12% | 5.06% | -2.78%
Cc1nc(C)c(CNC(=O)NC(c2nnc3n2CCC3)C(C)C)s1 (stereo unspecified) | -6.15% | 0% | -0.521% | 1.26% | -4.1% | -2.08% | 12.8% | 8.88% | 5.94% | 11% | -0.921%
O=C(c1coc(COc2cccc(F)c2)n1)N1CC[C@H](O)[C@@H](O)C1 | -4.21% | 2.7% | 0.202% | 8.13% | 1.93% | 3.33% | 10.2% | 7.51% | 5.82% | 9.76% | -4.67%
Cc1cc(C(=O)N2CCCCC2c2nc(C)cs2)[nH]n1 (stereo unspecified) | -4.07% | 5.2% | 0.468% | -1.4% | 5.62% | -4.27% | -2.03% | -9.54% | 4.85% | 12.2% | 84.3%
CCC[C@@H]1CN(S(=O)(=O)c2ccc(C)c(F)c2)C[C@H]1N(C)C | -4.83% | 2.67% | -4.64% | -1.02% | -8.86% | 2.08% | 16.2% | 3.61% | 1.64% | 6.17% | -7.9%
COc1ccc(CN2CC[C@@H](O)[C@@H]2Cc2ccccc2)cc1 | -7.82% | -1.33% | 7.1% | -1.98% | -0.589% | -6.16% | 0.924% | 9.5% | -3.17% | -2.56% | -5.37%
CCOc1ccc(C(C)NC(=O)N2CCC(C(N)=O)CC2)cc1OC (stereo unspecified) | -4.66% | 10.8% | 4.64% | 6.99% | 6.76% | 1.43% | 14.7% | 4.99% | 5.82% | 12.2% | -0.606%
